In ChEMBL document CHEMBL3988442, “University of Dundee, Small-Polar-MMV Screening Library” (2021):
The whole screen tested about 48,000 compounds, of which about 13,000 (27%) showed an effect of 50% or more. The list shows a part of the results.

Test system: Wolbachia pipientis
Assay: Anti-Wolbachia Cell-Based Screen
Type: functional
Set-up: scale not given: in the data most compounds retested in dose-response had high values
Conditions: 5 µM

Row | Compound | Percent Effect
1 | CCOC(=O)N1CCC(NC(=O)Nc2cccnc2OCC)CC1 | 102.8%
2 | O=C(Cn1cccn1)N1CCC(c2nnc(C(F)(F)F)o2)CC1 | 121.4%
3 | O=C(NC1(c2nnn(CC3CCCO3)n2)CCCC1)c1ccccc1 (stereo not drawn) | -21.33%
4 | COCc1noc(-c2ccc(N(C)Cc3cc(C)no3)nc2)n1 | -6.826%
5 | C[C@H](O)CNc1cc(-c2ccncc2)ncn1 | 115%
6 | CC(C)NC(=O)CN1CCN(CC2CCOc3ccccc3C2)CC1 (stereo not drawn) | -2.637%
7 | CNC(=O)CCc1cc(C)nc(C2CCN(c3ccccc3)CC2)c1 | 115.5%
8 | C[C@H](N)C(=O)N1CCC(c2[nH]ncc2-c2ccccc2)CC1 | 108.2%
9 | COc1ccc(C2CCCN2c2ccnc(C)c2Cl)c(OC)c1 (stereo not drawn) | -16.05%
10 | COCC1CN(C(=O)Cc2ccccn2)Cc2c1cnn2CC1CC1.O=C(O)C(F)(F)F.O=C(O)C(F)(F)F (stereo not drawn) | -11.65%
11 | CN(C)Cc1ccc(C2CCCCN2C(=O)c2cc(C3CC3)n[nH]2)cc1 (stereo not drawn) | 2.856%
12 | O=C(NC1CCCCC1)[C@H]1CNC[C@@H](COc2cccnc2)C1 | 11.4%
13 | COc1ccccc1[C@@H]1CN(Cc2nccn2C)C[C@H]1C(=O)O | -20.61%
14 | CCc1ccc(C(=O)N2CC[C@](C)(O)[C@H](C)C2)[nH]1 | -16.61%
15 | CCc1nnc(Nc2cc(C)nc(C3CCN(c4cnccn4)C3)n2)s1 (stereo not drawn) | 134.1%
16 | c1ccc(N2CCc3ncnc(C4CC4)c3CC2)nc1 | -3.177%
17 | Cn1cnc2c1CCN(CCCc1ccccc1)C2 | 0.7928%
18 | CC(C)N(C)C(=O)c1ccc(Cl)c(NC(=O)COCC2CC2)c1 | -4.037%
19 | CC(O)(CCc1ccccc1)CNC(=O)c1cccs1 (stereo not drawn) | -8.464%
20 | COC(=O)c1cccc(CNC(=O)c2cc(C(C)C)n(C)n2)c1 | -2.718%
21 | CC(=O)N1CCC2(CC1)CN(C(=O)c1ccc3c(c1)OCO3)C2 | -7.452%
22 | Cc1ccc(C)c(S(=O)(=O)NC(=O)COc2cccc(C#N)c2)c1 | 12.25%

Row | Compound | Percent Effect
23 | Cc1cccc(N2CCc3ncc(CNS(C)(=O)=O)n3CC2)n1.O=C(O)C(F)(F)F | 88.7%
24 | O=C(Cc1cccs1)N1C[C@@H]2CC[C@H](C1)N(Cc1ccccn1)C2=O | 15.92%
25 | CCn1cc(C(=O)NCC(C)(CC)N2CCOCC2)c2ccccc21 (stereo not drawn) | 6.626%
26 | Cc1ncc2c(n1)CN(Cc1cn3ccsc3n1)CC2 | -12.96%
27 | Cc1c(C(=O)N2CCCOCC2)nnn1-c1cccc2cnccc12 | 5.187%
28 | CN(C)C(=O)c1cc2c(nc1NCC1CC1)CCNCC2 | 103.6%
29 | CN(Cc1ccsc1)C(=O)c1ccc(C2CCCO2)s1 (stereo not drawn) | -3.526%
30 | CC(NC(=O)c1cc(-c2cccc(Cl)c2)no1)C(=O)N(C)C (stereo not drawn) | -38.11%
31 | O=C(Cn1nc2c(cc1=O)CCCC2)N[C@@H](C(=O)O)c1ccccc1 | 11.26%
32 | CN1Cc2[nH]nc(COCC3CC3)c2C1.O=C(O)C(F)(F)F.O=C(O)C(F)(F)F | -7.545%
33 | CCc1nnc2n1CCN(C(=O)c1cnc3c(cnn3C(C)C)c1)C2 | -2.522%
34 | O=C(c1cnc(-c2cnccn2)s1)N1CCCC(n2cccn2)C1 (stereo not drawn) | 90.03%
35 | O=C(CO[C@@H]1CC[C@H]2[C@H]1OCCN2CC1CCOCC1)N1CCCC1.O=C(O)C(F)(F)F | -8.196%
36 | CCn1cc(NC(=O)NCC(O)COc2cccc(F)c2)cn1 (stereo not drawn) | -10.6%
37 | Cc1cccnc1NC(=O)C(C)Cn1nc(C(F)(F)F)cc1C (stereo not drawn) | 5.887%
38 | CCC(=O)N1CCC1c1cc(NC2CCCC2)nc(C)n1 (stereo not drawn) | 124.3%
39 | CCc1nnc2n1CCN(C(=O)c1cc(Br)c[nH]1)C2 | 2.696%
40 | Cc1ccc(C(=O)NCCN2CCOCC2)c(=O)[nH]1 | 10.08%
41 | CCNC(=O)[C@@H]1C[C@H](N)CN1C(=O)CCc1ccccc1Cl | -6.305%
42 | CC(C(=O)Nc1cccc(F)c1)N(C)CCN1CCOCC1 (stereo not drawn) | 11.62%
43 | CC(C)OC(=O)N1CCCCC1CCn1cccn1 (stereo not drawn) | 30.12%
44 | Cc1c(NC(=O)C(C)N(C)C)c(=O)n(-c2ccccc2)n1C (stereo not drawn) | 117.4%

Row | Compound | Percent Effect
45 | CC(C)C1CN(C(=O)Nc2cnn(CC(F)F)c2)CCO1 (stereo not drawn) | 14.22%
46 | CCc1ccccc1OC1CN(C(=O)c2ccsc2)C1 | -5.309%
47 | Cc1ccc(-c2ncc(C(=O)N3CCN4CCCCC4C3)c(O)n2)cc1 (stereo not drawn) | 8.265%
48 | CCOc1ccc(Cl)c(C(=O)N(C)C)n1 | -5.446%
49 | CSc1ccc(NC(=O)NCC(O)C2CC2)cc1F (stereo not drawn) | -6.513%
50 | Cc1cc(C(=O)N2CCCC(c3nccn3Cc3cscn3)C2)on1 (stereo not drawn) | -8.995%
51 | COCc1cc(N2CCOCC2)n2nccc2n1 | 9.055%
52 | CCN(CC)c1ncccc1CNCc1ccc(Cl)s1 | 99.51%
53 | Cn1ncc2c1CCCC2NCc1cccnc1 (stereo not drawn) | 87.53%
54 | C[C@@H](N)C(=O)N1CCC(c2[nH]ncc2-c2ccccc2)CC1 | 132.4%
55 | CN(CC1(CO)CC1)C(=O)C1CCC(=O)N(Cc2ccc(Cl)cc2)C1 (stereo not drawn) | -2.442%
56 | CC(CCS(C)(=O)=O)NC(=O)NCc1ccc2ccccc2c1 (stereo not drawn) | -7.499%
57 | O=C(NC1CCCN(c2ccccc2Cl)C1)c1nc(=O)[nH][nH]1 (stereo not drawn) | 109.8%
58 | CCc1[nH]ncc1C(=O)N1CCCC(n2ccnc2C(C)C)C1 (stereo not drawn) | -14.63%
59 | Cc1cc(CN2CCC(CNC(=O)CN3CCCCCC3)C2)[nH]n1 (stereo not drawn) | 4.399%
60 | CC(C)Cc1noc(CN2CCN(C(=O)c3ccccc3F)CC2)n1 | 100.3%
61 | COc1cc(C)ccc1OCc1nc(C(=O)N2CCCO2)co1 | -7.138%
62 | O=C(COCC1CC1)Nc1cc(-c2ccc(Br)s2)n[nH]1 | -5.562%
63 | Cc1cc(C(C)NCCN2CCC(N(C)C)CC2)c(C)s1 (stereo not drawn) | -5.987%
64 | O=C(c1ccc(Cl)cc1)N1CCc2nc(C(=O)N3CCCC3)sc2CC1 | 0.273%
65 | CCN1C(=O)CO[C@@H]2CN(C(=O)C3CCOCC3)C[C@H]21 | 7.95%
66 | O=C(C1=CCCCC1)N1CCC2(CC1)COC(COc1ccccn1)C2.O=C(O)C(F)(F)F (stereo not drawn) | -10.4%

Row | Compound | Percent Effect
67 | Cn1cccc1CN1CCC2(CC1)CN(c1ccccc1)C(=O)CO2.O=C(O)C(F)(F)F | 80.65%
68 | C[C@H](O)CNC(=O)c1cnc(-c2ccccc2)nc1O | -14.22%
69 | Cc1ccc(OCCN(C)C(C)c2cccc(S(N)(=O)=O)c2)cc1 (stereo not drawn) | 121.8%
70 | Cc1ccc(N2CCCC(N3CCN(CC(F)F)CC3)C2=O)cc1 (stereo not drawn) | -21.44%
71 | CN1CCOC(CNCc2coc(-c3ccc(Cl)cc3)n2)C1 (stereo not drawn) | 81.44%
72 | CC(NC(=O)Nc1cccnc1N1CCCC1)c1nncn1C (stereo not drawn) | -5.724%
73 | Cc1cccc(C)c1OC1CN(C(=O)C2CCCN(C(=O)N(C)C)C2)C1 (stereo not drawn) | -13.19%
74 | CCn1nnc2c1C(COCCN(C)C)CN(Cc1ccc(C)s1)C2.O=C(O)C(F)(F)F.O=C(O)C(F)(F)F (stereo not drawn) | 104.1%
75 | COCC1CN(Cc2ccc(C)o2)Cc2cnn(CC3CCOCC3)c21.O=C(O)C(F)(F)F.O=C(O)C(F)(F)F (stereo not drawn) | 3.505%
76 | CCSCCC(C)N(C)C(=O)c1ccc2nncn2c1 (stereo not drawn) | 5.422%
77 | Cc1ncsc1CNc1cc(N2CCCC2CO)ncn1 (stereo not drawn) | 92.3%
78 | Cc1c(C(C)NC(=O)Nc2ccccc2F)cnn1C (stereo not drawn) | 3.461%
79 | Cc1ncc(S(C)(=O)=O)c(C2CCCNC2)n1 (stereo not drawn) | 6.84%
80 | Cc1ccnc(N2CCC(OCCN3CCCCC3)C2)n1 (stereo not drawn) | 14.04%
81 | CSc1ncccc1C(=O)NCCC(O)c1ccco1 (stereo not drawn) | -7.347%
82 | CN(C)c1nc2c(c(NCc3cc(O)ncn3)n1)CCCC2 | 14.14%
83 | COc1ccccc1CN1CCC(O)(Cn2ccc3ncccc32)CC1 | 82.78%
84 | Cc1nc2c(NCC(C)N(C)c3ccccc3)ncnc2o1 (stereo not drawn) | -36.58%
85 | CC(C)CCN(C)C(=O)c1cnc2c(cnn2CC(C)C)c1 | 1.745%
86 | CC(C)(C)c1noc(CCCC(=O)N2CCNC(=O)C2)n1 | -4.153%
87 | CCS(=O)(=O)N1CCC(c2nccn2Cc2ccccn2)CC1 | -0.918%
88 | CC(=O)NCCN1CCC(c2cccs2)CC1 | -11.86%

Row | Compound | Percent Effect
89 | COc1cccc(Nc2nc(C3CCNCC3)c3sc(C)c(C)n23)c1.Cl | 130.3%
90 | O=C(Cn1ccnc1)N1C[C@@H]2CC[C@H](Oc3ccc(Cl)cc3)[C@@H]2C1 | 109.7%
91 | CN1CCC(c2cncc(C(=O)NCc3ccc(F)cc3)n2)CC1 | 172.3%
92 | O=C(NCc1cccs1)C1CCCN(c2cc(-n3cncn3)ncn2)C1 (stereo not drawn) | -5.792%
93 | CC(C)C(N)C1=N/C(=C2\N=CN=N2)NO1 (stereo not drawn) | -4.222%
94 | Cc1cccc(CNc2n[nH]c(C)n2)c1 | 94.75%
95 | O=C1CCC2(CCNCC2)CN1CCCOc1cccnc1 | -10.24%
96 | COc1cccc(Cl)c1-c1cc(CN)ccc1F | -5.951%
97 | O=C(C1CC1)N1CCC(Nc2nc(O)cc(-c3ccsc3)n2)CC1 | 99.22%
98 | Cc1ccc(C(=O)Nc2ccc(N3CCC(O)CC3)c(C#N)c2)s1 | -23.53%
99 | COc1ccc(OCc2nc(C(=O)N3CCCNC(=O)C3)co2)cc1 | -7.469%
100 | CCn1cc(C(=O)N(C)Cc2c(F)cccc2Cl)cn1 | 10.91%
101 | Cn1ccc(C(=O)N2CCCC(Cc3cccc4ncccc34)C2)n1 (stereo not drawn) | -23.19%
102 | Cc1ccc(CN2C[C@@H]3[C@@H](C(=O)NCC4CC4)CCS(=O)(=O)[C@@H]3C2)cc1.O=C(O)C(F)(F)F | 110.7%
103 | CC(C)(C)c1nnc(NCc2ccc(F)cc2)o1 | -7.164%
104 | COCCN1CCN(Cc2ccc(F)c(C)c2)[C@H]2CS(=O)(=O)C[C@H]21 | -0.5112%
105 | CC(C)c1nccn1C1CCCN(C(=O)c2cnc[nH]2)C1 (stereo not drawn) | -3.09%
106 | Cn1cc(C(=O)N2CCCC(CN3CCCC3=O)C2)cn1 (stereo not drawn) | 73.94%
107 | CCN(CC)C1CCN(C(=O)Nc2cc(F)c(OC)c(F)c2)C1 (stereo not drawn) | -0.1207%
108 | CCOc1ccc(C(=O)NS(=O)(=O)c2cncc(Br)c2)cc1OC | -12.86%
